Reference: PubChem BioAssay AID2553 (Johns Hopkins Ion Channel Center, 2010)
In all, about 310,000 compounds went through this assay and about 3,300 (1.1%) were called active.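 How the source made its calls: active means B-score under library mean minus 3 SD, initial fluorescence not abnormally high, positive integrated signal ratio; inactive means the rest.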 Only a selection was taken, and actives are over-represented in it overall.

Target: Short transient receptor potential channel 6 (Mus musculus) (UniProt Q61143)
Assay: mouse TRPC6 channel inhibitors, primary screen, cell-based, HEK293, membrane potential dye (AID 2553);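 on B-score: B-score derived from integrated fluorescence ratio over the kinetic read; more negative B-score means stronger inhibition of depolarization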
Conditions: ACh-evoked depolarization, at 10 µM; active compounds read low

Short transient receptor potential channel 6 (Mus musculus), sequence (Q61143 whole entry, looked up): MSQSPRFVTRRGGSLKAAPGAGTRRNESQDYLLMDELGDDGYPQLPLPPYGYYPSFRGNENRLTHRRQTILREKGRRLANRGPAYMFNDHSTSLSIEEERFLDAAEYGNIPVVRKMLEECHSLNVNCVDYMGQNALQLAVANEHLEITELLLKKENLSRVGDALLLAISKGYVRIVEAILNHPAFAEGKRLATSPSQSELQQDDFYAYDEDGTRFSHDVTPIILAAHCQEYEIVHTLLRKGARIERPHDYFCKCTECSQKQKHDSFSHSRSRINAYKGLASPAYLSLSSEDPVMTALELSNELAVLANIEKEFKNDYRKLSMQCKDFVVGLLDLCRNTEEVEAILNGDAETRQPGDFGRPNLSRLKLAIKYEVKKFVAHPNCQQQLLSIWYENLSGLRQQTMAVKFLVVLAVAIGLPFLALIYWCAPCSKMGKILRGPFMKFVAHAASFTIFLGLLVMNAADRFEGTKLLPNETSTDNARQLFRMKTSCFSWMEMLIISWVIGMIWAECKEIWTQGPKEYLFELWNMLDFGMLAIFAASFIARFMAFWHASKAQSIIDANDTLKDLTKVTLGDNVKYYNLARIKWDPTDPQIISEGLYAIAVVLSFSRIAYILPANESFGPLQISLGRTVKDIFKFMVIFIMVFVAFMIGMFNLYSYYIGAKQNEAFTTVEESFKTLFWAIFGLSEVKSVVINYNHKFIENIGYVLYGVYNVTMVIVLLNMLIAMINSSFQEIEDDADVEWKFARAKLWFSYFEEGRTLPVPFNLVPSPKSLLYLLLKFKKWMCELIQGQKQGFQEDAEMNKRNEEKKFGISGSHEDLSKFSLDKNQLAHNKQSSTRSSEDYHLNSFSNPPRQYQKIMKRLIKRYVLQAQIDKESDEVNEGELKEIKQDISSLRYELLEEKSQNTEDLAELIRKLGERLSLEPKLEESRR

B-score, active:
Cc1ccc(NC(=S)N(CCCN2CCCC2)Cc2cccn2Cc2ccc(Cl)cc2)cc1 -5.03
OCCC1CN(Cc2ccc3nsnc3c2)CCN1C1CCCCC1 (stereo unspecified) -5.65
O=C(C1CCN(S(=O)(=O)Cc2ccccc2)CC1)N1CCCc2ccccc21 -5.01
CCN1CCN(c2ccc([N+](=O)[O-])cc2C(=O)c2ccc(Cl)cc2)CC1 -6.09
CN1CCN(c2ccc([N+](=O)[O-])c(Sc3nc4ccccc4[nH]3)c2)CC1 -5.53
Cc1ccccc1NC(=O)CNc1ccccc1N1CCCCC1 -6.42
Cc1nc(C(=O)NCc2ccccc2)sc1C1(C)CC(c2cccnc2)=NO1 (stereo unspecified) -5.44
COc1ccc(CC(=O)Nc2sc(Cc3ccccc3)c(C)c2C(N)=O)cc1 -7.08
Nc1ccc(C(=O)N2CCN(S(=O)(=O)c3ccc(Cl)cc3)CC2)cc1[N+](=O)[O-] -5.95
Oc1c(Cl)cc(Cl)c(Cl)c1Cc1c(O)c(Cl)cc(Cl)c1Cl -7.71
CCCc1cc(=O)oc2c(C)c(O)c(CN3CCCCC3)cc12 -5.62
Cn1c(/C(C#N)=C2/CCCCCN2)nc2ccccc21 -6.04
CCCc1cc(=S)n2c([nH]c3ccccc32)c1C#N -12.9
CC(C)c1ccc(NC(=O)Cn2ncc3ccccc32)cc1 -5.5
CCN(CC)CCNc1nc(-c2ccc(OC(F)F)cc2)c(C)s1 -6.16
CCOC(=O)N1CCC(NC(=O)CN2C(=O)COc3ccc(C(C)(C)C)cc32)CC1 -7.85

B-score, inactive:
CC(C)CCNC(=O)C(C)N(C(=O)Cn1nnc(-c2ccc(F)cc2)n1)C1CCCC1 (stereo unspecified)
COc1ccccc1C1CCN(c2ccc([N+](=O)[O-])cn2)CC1
CC1(C)O[C@H]2CC(=O)OCC23[C@H]2CC[C@@]4(C)[C@H](c5ccoc5)OC(=O)[C@H]5O[C@]54[C@]2(C)C(=O)C[C@@H]13 (stereo partly specified)
COc1ccc(/C=C/CN2CCCC(C(=O)c3cc(F)ccc3F)C2)cc1 (stereo unspecified)
NS(=O)(=O)c1ccc(CCNC(=O)CCCn2c(SCC(=O)N3CCCC3)nc3ccsc3c2=O)cc1
Cc1nn(C)cc1C(=O)c1ccccc1
Fc1ccccc1Cn1cnc(NC(=S)NCCc2ccccc2)n1
Cc1ccc(NC(=O)[C@H](Cc2ccccc2)NC(=O)C2CCNCC2)cc1
Cc1onc(C(=O)NN)c1C(=O)N1CCN(C(c2ccccc2)c2ccccc2)CC1
Cn1nc(C(F)(F)F)c(-c2ccc(F)cc2)c1NC(=O)CSCC(=O)O
O=C(O)CCCCCNc1ncnc2ccc(Br)cc12
Cc1cc(Nc2ccc(C(=O)N3CCCCC3)cc2)c2cccc(C)c2n1
CCC(C)(C)N=C(NC#N)Nc1cccnc1
CC1=C[C@H]2Cc3cc(C)cc(C)c3S(=O)(=O)[C@@H]2C=C1
Cc1cc(C)c2nc(-c3ccco3)cc(C(=O)O)c2c1
CC(C)N1CCC(N2CCN(Cc3cccnc3)CC2CCO)CC1 (stereo unspecified)
Cc1ccc(C(C(=O)NCC2CCCO2)N(C(=O)c2snc(C(N)=O)c2N)c2ccc(C(C)C)cc2)o1 (stereo unspecified)
O=C(NN1C(=O)C2C3C=CC(C3)C2C1=O)c1ccco1 (stereo unspecified)
Cc1[nH]c2c(C(=O)N3CCCC(CCC(=O)NCc4ccccc4F)C3)cccc2c1C (stereo unspecified)
O=C(O)c1ccc(S(=O)(=O)N2CCOCC2)o1
O=C(CSc1nnc(SCc2ccc(Cl)cc2)s1)N/N=C/c1ccccc1Cl
Cc1cccc(NC(=O)Nc2ccc3c(c2)OCO3)n1
C=CCNC(=O)c1ccccc1NC(=O)c1ccc(Cl)c(S(=O)(=O)Nc2cccc(C)c2C)c1
CCN(CC)C(=O)CSc1ncnc2c1cnn2-c1ccccc1
O=C(CN1C(=O)CSC1=O)N1CCCC(Nc2ccc(F)cc2)C1 (stereo unspecified)
O=C(NCCCN1CCCCC1)C1CCCN(c2ncnc3c2nc2n3CCCCC2)C1 (stereo unspecified)
COc1ccc(C(=O)NC2CCN(C(=O)Nc3ccc(F)cc3)CC2)cc1
COc1ccc(C2C(C(C)=O)=C(O)C(=O)N2Cc2cccnc2)cc1 (stereo unspecified)
COc1ccc(NC(=O)CCS(=O)(=O)c2cc3c(cc2Cl)NC(=O)CO3)cc1OC
O=S(=O)(Cc1ccccc1)c1nc2ccccc2n1Cc1ccccn1
CC(C)c1ccc(S(=O)(=O)N2CCN(C(=O)c3ccc(N4CCCC4)c([N+](=O)[O-])c3)CC2)cc1
COc1ccc(Cc2nnc(SCC(=O)N(c3ccccc3)C(C)C)n(N)c2=O)cc1
Cn1c(=O)c2c(nc(NCCNC(=O)c3ccco3)n2Cc2ccccc2F)n(C)c1=O
O=S(=O)(Cc1nnnn1-c1ccccc1)c1ccccc1
CCC1=NN(C(=O)Cc2ccc([N+](=O)[O-])cc2)C(O)(c2ccc(Br)cc2)C1 (stereo unspecified)
CCOc1ccc(C2c3[nH]c4ccccc4c3CCN2Cc2cccn2-c2ncccn2)cc1 (stereo unspecified)
CC(=O)OC(COc1ccc(F)cc1)Cn1cnc2ccccc21 (stereo unspecified)
Cc1ccc2c(c1)N(CC(=O)N1CCC(O)CC1)C(=O)CO2
CC(C)(C)CN1CCNC(=O)C1CC(=O)NC1Cc2ccccc2C1 (stereo unspecified)
O=C(CSc1nc2ccccc2[nH]1)N/N=C/C=C\c1ccccc1[N+](=O)[O-]
Cc1nn(-c2ccc([N+](=O)[O-])cc2)c(N)c1-c1ccccc1
Cc1ccccc1Nc1scc(-c2ccc(Br)cc2)[n+]1-c1ccccc1C
CC(C)CCOc1ccc(C(=O)C[N+]2(C)CCOCC2)cc1
Cc1ccc(C(=O)Oc2ccc(C(=S)N3CCOCC3)cc2)cc1
Cc1cc(NC(=O)C(C)SCC(=O)Nc2ccccc2N2CCCCC2)no1 (stereo unspecified)
OCCN1CCN(C(=S)c2ccc(-c3ccccc3)cc2)CC1
Cc1ccc(NC(=S)Nc2ccc(F)cc2)cc1
CC(C)(C)c1ccc(C(=O)NCc2nnc(SCC(=O)N3CCCc4ccccc43)n2-c2ccccc2)cc1
O=C(NCc1ccc2c(c1)OCO2)c1c(O)nc2sccn2c1=O
C/C(=N\Nc1ncc(Cl)cc1Cl)c1cccs1
